As a reminder, the AC50 is the concentration giving half of the maximal activity seen.

Where “and” joins values, the source holds several entries; their conditions need not be identical. Equal values may be shown once. Screen size: about 16,000 compounds; about 5,700 (36%) were called active. Another 24% or so got no clear call; they are omitted. The list shows a part of the results. A number with no mark means an inactive call. Calls come from the whole dose curve; as a rule, active = well fitted curve in the direction sought with a large enough effect; inconclusive = small, poorly fitted or top-dose-only effect, or effect the other way; inactive = no such curve, though single readings can be large or run the other way.
% is set by controls: 0 for no effect and ±100 for the full control effect.

Cytochrome P450 1A2 (Homo sapiens), sequence (P05177 whole entry, looked up): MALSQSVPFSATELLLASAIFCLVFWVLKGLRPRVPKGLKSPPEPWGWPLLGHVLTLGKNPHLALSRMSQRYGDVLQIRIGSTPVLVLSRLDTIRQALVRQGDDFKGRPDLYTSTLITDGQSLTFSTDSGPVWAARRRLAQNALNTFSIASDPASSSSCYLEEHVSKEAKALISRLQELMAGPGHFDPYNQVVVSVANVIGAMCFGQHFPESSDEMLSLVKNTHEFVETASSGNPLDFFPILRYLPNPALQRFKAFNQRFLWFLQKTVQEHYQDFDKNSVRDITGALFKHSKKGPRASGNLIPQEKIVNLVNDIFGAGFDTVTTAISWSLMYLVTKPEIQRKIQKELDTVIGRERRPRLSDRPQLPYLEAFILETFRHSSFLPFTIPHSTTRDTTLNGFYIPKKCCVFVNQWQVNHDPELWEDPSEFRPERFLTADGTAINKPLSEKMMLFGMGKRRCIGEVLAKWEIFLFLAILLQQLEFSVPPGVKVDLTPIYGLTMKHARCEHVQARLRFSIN

This test concerns the target Cytochrome P450 1A2 (Homo sapiens) (UniProt P05177). Put plainly: Cytochrome panel assay with activity outcomes. To be noted: recombinant CYP, pro-luciferin dealkylation, luminescence, p450-cyp1a2; series mostly up to 57.1 µM.
Consider `Fc1ccc(Nc2ccnc(-c3ccoc3)n2)cc1`, for which the AC50 is 1 µM (active). With `CC1(C)O[C@H]2C[C@@H]3[C@H]4CCC5=CC(=O)CC[C@@]5(C)[C@]4(F)[C@@H](O)C[C@@]3(C)[C@@]2(C(=O)CCl)O1`, the AC50 entry is “inactive”.

Consider `C/C(CCN1CCCc2nc(C)c(C)cc21)=N\OC[C@@H](O)[C@@H]1O[C@@H]2OC(C)(C)O[C@@H]2[C@H]1O`, for which the activity, negative = inhibition is 1.1% [at 11.4 µM]. Regarding `CCNc1ncc2nc(C)c(=O)n(Cc3cccs3)c2n1`, the AC50 is 2 µM (active). The same measure, in the same setting: for `CCCCCCC(C)n1cc(C(C)=O)c(=O)[nH]c1=O` (stereo not drawn) the value was “inactive”; for `C=CCOc1ccc(CNC(C)(C)CO)cc1OCC`, “inactive”. Regarding `O=C(O)c1ccc(C(=O)c2ccccc2)c(C(=O)O)c1`, the activity, negative = inhibition was 3.14% [at 2.29 µM]. On to `CCOC(=O)c1sc2nc3c(cc2c1N)COC(C(C)C)C3` (stereo not drawn), for which the AC50 result was “inactive”.

On to `CN(Cc1ccco1)c1ncnc2ccc(-c3ccccc3Cl)cc12`, for which the AC50 is 2 µM (active). Same read-out and setting: then `COCC(=O)N1CCC2(CC1)CCN(C(=O)Nc1cccc(F)c1)CC2`, with “inactive”. As for `c1ccc(Nc2ncncc2-c2ccc3c(c2)OCO3)cc1`, the AC50 was 0.316 µM (active). Same read-out and setting: then `C[N+]1(CC(=O)OCCCc2ccccc2)CCOCC1`, with “inactive”. For the compound `Clc1ccccc1C(Nc1ncccn1)Nc1ncccn1`, the activity, negative = inhibition is -16.9% [at 11.4 µM]. With `O=C(/C=C\C=C/c1ccc2c(c1)OCO2)N1CCCCC1`, the AC50 was 3.16 µM (active).

Consider `CCc1cccc2c(-c3ccccc3)c3c(nc12)OCC3`, for which the AC50 was 0.316 µM (active). On the same count and under the same terms, then `COc1cccc(-c2cc(=O)c3ccccc3o2)c1N`, with 0.2 µM (active); and `CN(C)Cc1ccccc1-c1ccc2ncnc(NCc3ccccc3)c2c1`, with 15.8 µM (active). Take `CN1C(=O)C[C@H](c2ccccc2)C1=O`: the AC50 result was “inactive”. The same measure, in the same setting: for `Cc1noc(C)c1-c1nc(NCc2cccs2)c2ccccc2n1` the value was 0.2 µM (active); for `O=C(Nc1ccccc1C(=O)NCC1CCCO1)c1ccc(Cl)cc1Cl` (stereo not drawn), 8.91 µM (active).

With `O=C(O)[C@@H](O)[C@@H](O)[C@H](O)[C@H](O)CO`, the activity, negative = inhibition was -5.55% [at 2.29 µM]. In the case of `COc1cccc(Cn2c(=O)c(-c3cc(F)cc(F)c3)nc3cnc(N(C)C)nc32)c1`, the AC50 result is “inactive”.

In the case of `Cc1ccc(OCC(=O)NNC(=O)CCC(=O)Nc2ccc(C)cc2C)cc1`, the AC50 entry is “inactive”.

For `C=CC[C@@H]1C=C[C@@H](O/N=C\c2ccc(C(=O)N3[C@H](c4ccc(C)cc4)[C@@H](C)CC[C@H]3C(=O)OC)cc2)[C@@H](CO)O1`, the activity, negative = inhibition is -12.6% [at 11.4 µM]. In the case of `O=C(O)c1ccccc1Nc1cccc(OCc2ccc3ccccc3n2)c1`, the AC50 was 1 µM (active).

On to `CC(C)=CCC/C(C)=C/CO/N=C1/C[C@@H](O)[C@@H](O)[C@@H]2[C@@H]3C(=O)N(Cc4ccccc4)C(=O)[C@H]3CC[C@@H]12`, for which the activity, negative = inhibition was 4.86% [at 11.4 µM].

As to `Cc1ccc(OCCCC(=O)Nc2ccccc2C(F)(F)F)cc1`, the AC50 is 4.47 µM (active). Same read-out and setting: for `Cc1oncc1C(=O)Nc1ccc(C(F)(F)F)cc1` the value was 0.0631 µM (active); for `Cc1ccsc1/C=N/Nc1nc(Cl)c(Cl)cc1Cl`, 2 µM (active).

`CCCC(=O)Nc1nc(-c2ccc3c(c2)CCN3S(C)(=O)=O)cs1`: the AC50 entry was “inactive”. Same read-out and setting: then `c1nc(NC2CC2)c2cc(-c3ccoc3)ccc2n1`, with 0.794 µM (active); and `CCOC(=O)c1c(C)[nH]c(C(=O)OCC(=O)NC2CCS(=O)(=O)C2)c1C` (stereo not drawn), with 12.6 µM (active). Still for that read-out and setting: for `CCC(NC(=O)Nc1cc(OC)c(OC)c(OC)c1)(C(F)(F)F)C(F)(F)F` the value was “inactive”. For the compound `COc1cccc([C@@H]2Oc3ccc(OC)cc3/C(=N/O[C@@H](C)CN3CCCCc4nc(C)c(C)cc43)[C@@H]2O)c1`, the activity, negative = inhibition was -8.62% [at 11.4 µM]. `CCCOc1ccc(C(=O)OCCN(CC)CC)cc1N`: the AC50 is 5.01 µM (active). Still for that read-out and setting: for `COCC(=O)N1CCC2(CCCN(C(=O)Nc3ccccc3)C2)CC1` the value was “inactive”; for `CN(C)c1ncc2nc(-c3ccc(Cl)cc3)c(=O)n(C)c2n1`, 1.58 µM (active). Same read-out and setting: then `O=C(CN1C(=O)c2ccccc2C1=O)NCC(=O)OCC(=O)c1ccc(Br)cc1`, with “inactive”; and `Cc1ccc(S(=O)(=O)CC(O)CN2CCCC2=O)cc1` (stereo not drawn), with “inactive”; and `Cc1noc(C)c1-c1nc(N(C)C)c2ccccc2n1`, with 0.0398 µM (active). Still for that read-out and setting: for `CCCCc1c(O)nc(SCCN(C)C)n(-c2ccccc2)c1=O` the value was “inactive”; for `CCOC(=O)N/N=C(/C)c1ccc([N+](=O)[O-])o1`, 12.6 µM (active). Regarding `CNCCc1ccccn1`, the AC50 result was “inactive”. Turning to `CCNC(=S)NNC(=O)Cc1ccccc1`, the AC50 entry is “inactive”. Same read-out and setting: for `CCN(CC)CCNC(=O)c1ccc(Cl)c(S(=O)(=O)Nc2ccccc2OC)c1` the value was “inactive”. Same read-out and setting: for `Clc1ccc(-c2ccnc(Oc3cc(Cl)ccc3Cl)n2)cc1` the value was 0.447 µM (active); for `CCc1sc(-c2c(C#N)c(N)nc3c2CCCCCC3)cc1[N+](=O)[O-]`, 2 µM (active). Still for that read-out and setting: for `COc1cc(/C=C/C(=O)N2CCN(CC(O)COc3ccccc3)CC2)cc(OC)c1OC` (stereo not drawn) the value was “inactive”.

For the compound `CO[C@@H]1COC(=O)[C@@H](C)NC(=O)C/C=C\[C@@H](C)[C@H](NS(=O)(=O)c2ccc(C)cc2)COC(=O)[C@H](C)NC(=O)C/C=C\[C@H]1C`, the activity, negative = inhibition was 1.37% [at 11.4 µM]. As to `N=c1nc(N)nc(N)n1-c1ccc(S(N)(=O)=O)cc1`, the activity, negative = inhibition was -3.8% [at 2.29 µM]. On to `C/C(=N/S(=O)(=O)c1ccc(Cl)c(Cl)c1)OCC(C)(C)C`, for which the activity, negative = inhibition is -4.08% [at 11.4 µM]. In the case of `CO[C@@H]1COC(=O)[C@@H](CCSC)NC(=O)C/C=C\[C@@H](C)COC(=O)[C@H](C)NC(=O)C/C=C\[C@H]1C`, the activity, negative = inhibition was -5.08% [at 11.4 µM]. For `CC(C)(C)NC(=O)Cn1nnc(-c2ccccc2NC(=O)c2cnccn2)n1`, the AC50 result is “inactive”. On the same count and under the same terms, for `O=C(COC(=O)c1cccnc1)c1ccc(Cl)c(Cl)c1` the value was 0.891 µM (active); for `COc1cc(/C=C2/C(=N)N3C=CSC3=NC2=O)ccc1OCCCOc1c(C)cccc1C`, 3.55 µM (active). For `Cc1nc(SC2CC(=O)N(c3ccc([N+](=O)[O-])cc3)C2=O)nc2c1CCCC2` (stereo not drawn), the AC50 entry was “inactive”. Same read-out and setting: then `O=C(Nc1cccn(Cc2ccc(F)cc2)c1=O)NC1CCCCC1`, with 22.4 µM (active). For the compound `O=C(O)CSc1cc(-c2ccccc2)nc2ccccc12`, the activity, negative = inhibition was -4.67% [at 2.29 µM]. Take `c1ccc2c(CSCCc3ccncc3)cccc2c1`: the AC50 was 0.178 µM (active). Turning to `Cn1cccc1C(=O)N1CCC2(CCN(C(=O)Nc3ccccc3)CC2)CC1`, the AC50 result is “inactive”. With `CN(C(=O)Cn1nnc(-c2cccc(C(F)(F)F)c2)n1)C1CCCCC1`, the AC50 entry was “inactive”. Regarding `C/C(=N/O)[C@@H]1C[C@H](CC(=O)O)C1(C)C`, the activity, negative = inhibition is -2.9% [at 11.4 µM]. Turning to `Cc1ccc(S(=O)(=O)ON=C2CCN(S(=O)(=O)c3ccccc3)CC2)cc1`, the AC50 result was “inactive”.

Regarding `Cn1c(=O)c2[nH]c(CCCCc3nc4ccccc4[nH]3)nc2n(C)c1=O`, the activity, negative = inhibition is -15.8% [at 11.4 µM].

For the compound `COc1ccc(Nc2nc(N)nc(CSc3n[nH]c(-c4ccccc4)n3)n2)cc1`, the AC50 was 15.8 µM (active). Still for that read-out and setting: then `CC(C)NNC(=O)c1ccncc1`, with “inactive”; and `COc1ccc(C(C(=O)NCc2ccccc2)N(Cc2cccs2)C(=O)c2cnccn2)cc1` (stereo not drawn), with “inactive”; and `CCCC(=O)Nc1c(C)n[nH]c1C`, with “inactive”. Still for that read-out and setting: then `NC(=O)CN1CCOCCOCCOCCOCCOCC1`, with “inactive”; and `FC(F)(F)c1cc(Sc2ccccc2)nc(-c2ccccn2)n1`, with 0.891 µM (active). With `O=C(Nc1ccc2ncccc2c1)Nc1ccc2ncccc2c1`, the activity, negative = inhibition is -28.5% [at 2.29 µM]. Turning to `CC(C)=NO[C@@H](C)c1cn([C@H](CO)Cc2ccccc2)nn1`, the activity, negative = inhibition was -7.23% [at 11.4 µM] and -1.97% [at 11.4 µM]. As to `Cc1[nH]c2ccccc2c1-c1cc(-c2cc(-c3c(C)[nH]c4ccccc34)nc(N)n2)nc(N)n1`, the AC50 was 0.398 µM (active).

For `CN(C)c1ncc2nc(CCc3ccccc3)c(=O)n(Cc3ccc(F)cc3)c2n1`, the AC50 is 10 µM (active). Same read-out and setting: for `Fc1ccc(CN(C2=NCCN2)c2c(Cl)cccc2Cl)cc1` the value was “inactive”.

Take `CS(=O)(=O)N1CCC2(CCN(C(=O)Nc3cccc(F)c3)CC2)CC1`: the AC50 entry was “inactive”. Same read-out and setting: for `COc1ccccc1-c1ccc2ncnc(N3CCN(C)CC3)c2c1` the value was 3.16 µM (active).

For `CC(=O)N[C@H](Cc1ccc(O)cc1)C(=O)O`, the activity, negative = inhibition is -11.8% [at 11.4 µM]. As for `O=C(Nc1ccc(-n2nncc2-c2ccco2)cc1)c1ccc(F)cc1`, the AC50 result is “inactive”. Same read-out and setting: for `CCCCc1cc2ccccc2c(OCCN(C)C)n1` the value was 0.0794 µM (active). With `CC1CCN(CCCn2c(=S)[nH]c3ccc(N4CCOCC4)cc3c2=O)CC1`, the AC50 entry is “inactive”. On the same count and under the same terms, for `COc1ccc2c(c1)CCc1sc(NC(=O)c3ccc(C)cc3)nc1-2` the value was 4.47 µM (active).

Consider `CSc1cc2c(cc1C(F)(F)F)N(C(=O)Nc1cccnc1)CC2`, for which the AC50 is 0.000794 µM (active). On the same count and under the same terms, then `Cc1ccc(S(=O)(=O)CCc2nnc(NC(=O)COc3cccc(C)c3)s2)cc1`, with “inactive”. The same measure, in the same setting: then `COc1ccccc1CNc1ncncc1-c1ccccc1Cl`, with 10 µM (active); and `CCC(CC)C(=O)NCCN1CCN(C(=O)C(CC)CC)CC1`, with “inactive”; and `Fc1ccc(CSc2ncnc3sc4c(c23)CCCC4)cc1`, with 4.47 µM (active). For the compound `CO[C@H]1C=CO[C@]2(C)Oc3c(C)c(O)c4c(O)c(c5c(c4c3C2=O)NC2(CCN(CC(C)C)CC2)N=5)=NC(=O)C(C)=CC=C[C@@H](C)[C@@H](O)[C@@H](C)[C@@H](O)[C@@H](C)[C@@H](OC(C)=O)[C@@H]1C`, the activity, negative = inhibition was -11.4% [at 25.6 µM].

In the case of `C[C@H]1NC(=O)NC1=O`, the AC50 result was “inactive”. Still for that read-out and setting: then `CCNc1ncc2nc(-c3cccs3)c(=O)n(Cc3cccs3)c2n1`, with 1.26 µM (active). `CCOc1ccc(NC(=S)N(Cc2ccc(N(C)C)cc2)Cc2ccco2)cc1`: the AC50 is 1.26 µM (active). As to `N/C(=N\OC(=O)Cc1ccc(-c2ccccc2)cc1)c1cccc([N+](=O)[O-])c1`, the AC50 is 14.1 µM (active). Still for that read-out and setting: then `N[C@@H](C(=O)O)c1cc(O)ccc1Cl`, with 15.8 µM (active).

The record behind these values is PubChem BioAssay AID1851 (National Center for Advancing Translational Sciences (NCATS), 2009).
